Measurements reported in PubChem BioAssay AID1159580 (chemical genetic matrix, 2015).
Among all 5,500 compounds or so, about 2,000 (36%) were called active. Not shown: some 18% with an inconclusive outcome. Cut-off read from the data, not from the text of the source: active = normalized growth mostly below about 0.91 (no sharp cut-off); inconclusive = no clear call, values can overlap the other calls; inactive = mostly above about 0.92. The list shows a part of the results.

Experiment: chemical genetic growth profiling, strain panel (AID 1159580);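 note: tested at 20 µM; growth read once vehicle control cultures reached saturation at 30 °C; 1 = growth at the plate median or of vehicle wells; lower values mean less growth of the strain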
Conditions: S. cerevisiae deletion strains, growth OD
[1] = locus YAR019C, strain CDC15, hits give low values
[2] = locus YBL105C, strain PKC1, hits give low values
[3] = locus YBR135W, strain CKS1, hits give low values
[4] = locus YBR136W, strain MEC1, hits give low values
[5] = locus YBR160W, strain CDC28, hits give low values
[6] = locus YDL017W, strain CDC7, hits give low values
[7] = locus YDL028C, strain MPS1, hits give low values
[8] = locus YDL101C, strain DUN1, hits give low values
[9] = locus YDL108W, strain KIN28, hits give low values
[10] = locus YDL132W, strain cdc53, hits give low values
[11] = locus YDL214C, strain PRR2, hits give low values
[12] = locus YDR052C, strain DBF4, hits give low values
[13] = locus YDR054C, strain cdc34, hits give low values
[14] = locus YDR226W, strain ADK1, hits give low values
[15] = locus YDR477W, strain SNF1, hits give low values
[16] = locus YER123W, strain YCK3, hits give low values
[17] = locus YER133W, strain GLC7, hits give low values
[18] = locus YFL009W, strain cdc4, hits give low values
[19] = locus YFL029C, strain CAK1, hits give low values
[20] = locus YFR003C, strain YPI1, hits give low values
[21] = locus YFR019W, strain FAB1, hits give low values
[22] = locus YFR028C, strain CDC14, hits give low values
[23] = locus YGR040W, strain KSS1, hits give low values
[24] = locus YGR052W, strain FMP48, hits give low values
[25] = locus YGR092W, strain DBF2, hits give low values
[26] = locus YHR030C, strain SLT2, hits give low values
[27] = locus YHR079C, strain IRE1, hits give low values
[28] = locus YHR082C, strain KSP1, hits give low values
[29] = locus YHR205W, strain SCH9, hits give low values
[30] = locus YIL147C, strain SLN1, hits give low values
[31] = locus YJL095W, strain BCK1, hits give low values
[32] = locus YJL128C, strain PBS2, hits give low values
[33] = locus YJL157C, strain FAR1, hits give low values
[34] = locus YJR016C, strain ILV3, hits give low values
[35] = locus YJR066W, strain TOR1 (second series), hits give low values
[36] = locus YJR066W, strain TOR1, hits give low values
[37] = locus YKL048C, strain ELM1, hits give low values
[38] = locus YKL067W, strain YNK1, hits give low values
[39] = locus YKL101W, strain HSL1, hits give low values
[40] = locus YKL193C, strain SDS22, hits give low values
[41] = locus YKL203C, strain TOR2, hits give low values
[42] = locus YLR113W, strain HOG1, hits give low values
[43] = locus YLR133W, strain CKI1, hits give low values
[44] = locus YLR403W, strain SFP1, hits give low values
[45] = locus YML070W, strain DAK1, hits give low values
[46] = locus YMR001C, strain CDC5, hits give low values
[47] = locus YMR205C, strain PFK2 (second series), hits give low values
[48] = locus YMR277W, strain FCP1, hits give low values
[49] = locus YNL006W, strain LST8, hits give low values
[50] = locus YNL020C, strain ARK1, hits give low values
[51] = locus YNL161W, strain CBK1, hits give low values
[52] = locus YNL183C, strain NPR1, hits give low values
[53] = locus YNL207W, strain RIO2, hits give low values
[54] = locus YNL222W, strain SSU72, hits give low values
[55] = locus YNL307C, strain MCK1 (second series), hits give low values
[56] = locus YOL078W, strain AVO1, hits give low values
[57] = locus YOL136C, strain PFK27, hits give low values
[58] = locus YOR061W, strain CKA2, hits give low values
[59] = locus YOR119C, strain RIO1, hits give low values
[60] = locus YOR231W, strain MKK1, hits give low values
[61] = locus YOR329C, strain SCD5, hits give low values
[62] = locus YPL031C, strain PHO85, hits give low values
[63] = locus YPL153C, strain RAD53, hits give low values
[64] = locus YPL204W, strain HRR25, hits give low values
[65] = locus YPL209C, strain IPL1, hits give low values
[66] = locus YPL256C, strain CLN2, hits give low values
[67] = locus YPR025C, strain CCL1, hits give low values
[68] = locus YPR106W, strain ISR1, hits give low values
[69] = locus YPR111W, strain DBF20, hits give low values
[70] = strain NNK1, hits give low values
[71] = strain TSCII, hits give low values

Measured: normalized growth

S=C(Nc1cc(-c2cccs2)[nH]n1)Nc1ccccc1Cl
active: [26] 0.616 | [42] 0.739 | [66] 0.72
inactive: [1] 0.93 | [2] 0.938 | [3] 0.934 | [4] 0.934 | [5] 0.943 | [6] 0.938 | [7] 0.932 | [8] 0.945 | [9] 0.938 | [10] 0.955 | [11] 0.825 | [12] 0.942 | [13] 0.916 | [14] 0.939 | [15] 0.816 | [16] 0.755 | [17] 0.809 | [18] 0.929 | [19] 0.925 | [20] 0.934 | [21] 0.859 | [22] 0.932 | [23] 0.819 | [24] 0.908 | [25] 0.796 | [27] 0.842 | [28] 0.821 | [29] 0.813 | [30] 0.93 | [31] 0.748 | [32] 0.908 | [33] 0.836 | [34] 0.935 | [35] 0.778 | [36] 0.773 | [37] 0.885 | [38] 0.835 | [39] 0.891 | [40] 0.917 | [41] 0.866 | [43] 0.858 | [44] 0.827 | [45] 0.834 | [46] 0.927 | [47] 0.877 | [48] 0.93 | [49] 0.937 | [50] 0.837 | [51] 0.938 | [52] 0.803 | [53] 0.913 | [54] 0.939 | [55] 0.746 | [56] 0.932 | [57] 0.859 | [58] 0.859 | [59] 0.88 | [60] 0.829 | [61] 0.935 | [62] 0.8 | [63] 0.804 | [64] 0.791 | [65] 0.942 | [67] 0.936 | [68] 0.932 | [69] 0.942 | [70] 0.94 | [71] 0.936

O=C(Nc1cc(Cl)cc(Cl)c1)Nc1cc(-c2cccs2)[nH]n1
active: [21] 0.759 | [26] 0.459 | [42] 0.825 | [66] 0.755
inactive: [1] 0.957 | [2] 0.97 | [3] 0.958 | [4] 0.972 | [5] 0.959 | [6] 0.971 | [7] 0.964 | [8] 0.972 | [9] 0.97 | [10] 0.949 | [11] 0.826 | [12] 0.978 | [13] 0.95 | [14] 0.973 | [15] 0.85 | [16] 0.712 | [17] 0.864 | [18] 0.956 | [19] 0.956 | [20] 0.964 | [22] 0.967 | [23] 0.816 | [24] 0.916 | [25] 0.686 | [27] 0.734 | [28] 0.733 | [29] 0.796 | [30] 0.967 | [31] 0.739 | [32] 0.982 | [33] 0.849 | [34] 0.948 | [35] 0.8 | [36] 0.762 | [37] 0.89 | [38] 0.854 | [39] 0.861 | [40] 0.958 | [41] 0.872 | [43] 0.851 | [44] 0.806 | [45] 0.815 | [46] 0.965 | [47] 0.88 | [48] 0.959 | [49] 0.955 | [50] 0.854 | [51] 0.959 | [52] 0.772 | [53] 0.949 | [54] 0.957 | [55] 0.744 | [56] 0.954 | [57] 0.763 | [58] 0.891 | [59] 0.906 | [60] 0.817 | [61] 0.962 | [62] 0.791 | [63] 0.739 | [64] 0.669 | [65] 0.958 | [67] 0.963 | [68] 0.953 | [69] 0.947 | [70] 0.948 | [71] 0.961

O=C(Nc1cc(Cl)cc(Cl)c1)Nc1cc(-c2ccco2)[nH]n1
active: [10] 0.608 | [11] 0.293 | [13] 0.566 | [15] 0.294 | [16] 0.15 | [17] 0.269 | [19] 0.616 | [21] 0.147 | [23] 0.288 | [24] 0.23 | [25] 0.128 | [26] 0.103 | [27] 0.119 | [28] 0.209 | [29] 0.287 | [31] 0.112 | [33] 0.257 | [35] 0.129 | [36] 0.142 | [37] 0.454 | [38] 0.316 | [39] 0.38 | [41] 0.253 | [42] 0.146 | [43] 0.295 | [44] 0.229 | [45] 0.181 | [47] 0.496 | [48] 0.777 | [49] 0.839 | [50] 0.3 | [52] 0.169 | [55] 0.202 | [57] 0.166 | [58] 0.322 | [59] 0.245 | [60] 0.115 | [62] 0.204 | [63] 0.145 | [64] 0.163 | [66] 0.14
inactive: [2] 0.935 | [3] 0.929 | [4] 0.935 | [5] 0.942 | [6] 0.95 | [7] 0.937 | [9] 0.938 | [12] 0.945 | [14] 0.94 | [20] 0.94 | [22] 0.935 | [30] 0.934 | [32] 0.944 | [34] 0.928 | [46] 0.935 | [51] 0.948 | [53] 0.894 | [54] 0.923 | [61] 0.951 | [65] 0.941 | [67] 0.93 | [68] 0.943 | [69] 0.944 | [70] 0.913
